The structures appear in SMILES notation. Records with an inconclusive call do not appear. The source made the active and inactive calls. Unless noted, calls come from the whole dose curve; as a rule, active = well fitted curve in the direction sought with a large enough effect; inconclusive = small, poorly fitted or top-dose-only effect, or another doubt; inactive = no such curve, though single readings can be large; an effect the other way counts as inactive or inconclusive. Positions of bridges follow the written chain, without caps; N, C: chain ends. Non-standard residues stand in square brackets, D forms with d. Residues, ends and D or L forms follow the SMILES beside them. ξ: configuration not given here. *: point of attachment. ξDab(CH2SO3H) = NC(CCNCS(=O)(=O)O)C(=O)O; Octanoyl(6-Me) = CCC(C)CCCCC(=O)*; Dab = NCC[CH](N)C(=O)O

The source of these data is PubChem BioAssay (NCATS).

The target in assay [1] is Glutathione peroxidase 1 (Homo sapiens) (UniProt P07203). Nature of the assay: Primary qHTS Assay for Inhibitors of Recombinant Selenoprotein Glutathione Peroxidase 1 (GPX1) (AID 1845191). Note: nearly all actives have a fitted effect of over 65% in size. The essentials:
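10 nM GPX1 + cpd, 30 min RT; start w/ 1 mM GSH, 0.5 mM cumene hydroperoxide, 0.5 mM NADPH, 100 nM GR, 0.01% BSA; buffer 50 mM Tris-HCl pH 7.5, 2 mM EDTA, 150 mM NaCl; Fl 340/450, 0 & 15 min.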

Assay [2] is described as follows: Confirmatory screen NINDS Rhodamine qHTS for Zika virus inhibitors (AID 1347161).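 For activity change, negative = inhibition: purified Zika NS2B-NS3 protease with linked NS2B cofactor domain and Rhodamine110 peptide substrate; plate controls were no-inhibitor control for no effect and no-enzyme control for full effect.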 Note: nearly all actives have a fitted effect of over 60% in size. Note: potency is the fitted concentration of half-maximal effect. The essentials:
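Purified linked NS2B-NS3 protease (NS2B hydrophilic domain joined to NS3 protease by flexible linker), 25 nM in 10 mM Tris-HCl pH 8.0, 0.01% Tween 20. Compounds titrated, 15 min preincubation at room temperature; 1.5 microM Rhodamine110 substrate, FITC fluorescence change over 15 min.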

The subject of assay [3] is Zika virus NS2B-NS3 protease (linked). The assay can be described thus: 384 well plate NINDS AMC confirmatory qHTS for Zika virus inhibitors (AID 1347163). Note: potency is the fitted concentration of half-maximal effect; nearly all actives have a fitted effect of over 50% in size. The essentials: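 Linked protease 5/30/60 nM final; cpds up to 1 mM final, ~15 min preinc. Substrate Ac-VKTGKR-AMC 30 microM final. RT, dark, 25 min; FI ex 355/em 460; normalized to no-enzyme/no-inhibitor ctrls.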
On the technique in general: qHTS replaces the single test concentration by a dilution series.

The subject of assay [4] is Zika virus NS2B-NS3 protease (linked construct). The assay can be described thus: 384 well plate NINDS Rhodamine confirmatory qHTS for Zika virus inhibitors (AID 1347164). Note: potency is the fitted concentration of half-maximal effect; nearly all actives have a fitted effect of over 65% in size. An outline of the steps:
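Compounds are incubated about 15 minutes with linked protease (5, 30 or 60 nM final). Rhodamine 110-tagged Ac-LKRR substrate (10 microM final) is added and fluorescence measured after 25 minutes.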

The nature of assay [5]: Confirmation and Secondary Assay for Modulators of Hemoglobin Beta Chain Splicing at IVS2 654 locus (AID 910).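 Note: HeLa cells stably carrying EGFP split by mutant beta-globin IVS2-654 intron; per-well total GFP intensity by laser scanning cytometry after 2-day treatment; % of control where 0% means no effect.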 The essentials:
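Readout: per-well total peak green fluorescence (488 nm ex, 500–520 nm em) from objects 5–250 µm, reflecting correct splicing of an EGFP-654 reporter. Compounds were applied for 2 days at 37 °C to overnight-plated HeLa EGFP-654 cells; controls were DMSO and 500 nM IVS2-654 PNA.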

Assay [6] can be described thus: Confirmation and Secondary Assay for Modulators of Hemoglobin Beta Chain Splicing at IVS2 705 locus (AID 930).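 Note: HeLa cells stably expressing the EGFP-705 splicing reporter; GFP fluorescence per well restored by corrected splicing of the IVS2-705 intron in EGFP; % of control where 0% means no effect.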 The essentials:
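HeLa IVS2-705 EGFP reporter cells, 500/well, compound 2 d at 37C; correct splicing yields fluorescent EGFP. Control: 500 nM antisense PNA. Read-out: total peak GFP intensity.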

Assay [7] concerns the target Catechol O-methyltransferase (Homo sapiens) (UniProt P21964). The assay can be described thus: Confirmatory Screen for Target Class Profiling of Small Molecule Inhibitors of Methyltransferases (AID 1745852). For activity change, negative = inhibition: % is set by controls: 0 for no effect and ±100 for the full control effect. The conditions noted are these: MTase-Glo luminescence, SAH detection, recombinant enzyme; measured here: COMT max response; stronger effect = lower value.
For assay [8], the target named is Guanidinoacetate N-methyltransferase (Homo sapiens) (UniProt Q14353). The assay is described as above. The conditions noted are these: activity change, negative = inhibition: at 57.3 µM (top of the series) unless noted.
The target of assay [9] is Nicotinamide N-methyltransferase (Homo sapiens) (UniProt P40261). The description is as above. The following applies: MTase-Glo luminescence, SAH detection, recombinant enzyme; measured here: NNMT max response; stronger effect = lower value.
For assay [10], the target named is Phenylethanolamine N-methyltransferase (Homo sapiens) (UniProt P11086). Described as above. The following applies: MTase-Glo luminescence, SAH detection, recombinant enzyme; measured here: PNMT max response; stronger effect = lower value.
Assay [11] addresses Estrogen receptor (Homo sapiens) (UniProt P03372). Nature of the assay: qHTS assay for small molecule antagonists of estrogen receptor alpha signaling (AID 588513; active = well fitted curve in the direction sought with a large enough effect in the signal ratio, with a control signal flat, not every such curve was filed as active; the % refers to the signal ratio; note: potency is the fitted concentration of half-maximal effect). An outline of the steps: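 Cells were plated at 5000/well and incubated 4 h at 37 C. Compounds were added as 1:2 dilution series, duplicates. 17-beta-estradiol (0.5nM final) was added for 18 h before CCF4 detection.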

For assay [12] the target is unchanged. The assay can be described thus: qHTS assay for small molecule agonists of estrogen receptor alpha signaling (AID 588514; calls by dose curve;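 note: 0% = vehicle only and 100% = reference agonist; nearly all actives have a fitted effect of over 70% in size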). An outline of the steps: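 Reporter-gene assay. […] controls beta-lactamase in HEK 293 GripTite cells; after 18 hrs with compound, CCF4 substrate is added for 2 hrs and fluorescence is read.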
The target in assay [13] is Androgen receptor (Homo sapiens) (UniProt P10275). Nature of the assay: qHTS assay for small molecule agonists of androgen receptor signaling (AID 588515; active = well fitted curve in the direction sought with a large enough effect in the signal ratio, with a control signal flat; the % refers to the signal ratio; note: % is set by controls: 0 for no effect and ±100 for the full control effect). The following applies: AR-UAS-bla HEK293, beta-lactamase ratio, agonist 16 h; stronger effect = higher value. The essentials:
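EC50 and efficacy came from Hill fits of titrations (up to 92 uM) normalized to 30 nM R1881 as 100% and DMSO as 0%. Compound exposure was 16 h at 37 C on AR-UAS-bla HEK293 cells, with a 405/460/530 nm CCF4 fluorescence read.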

In assay [14] the target is Glucocorticoid receptor (Homo sapiens) (UniProt P04150). The assay can be described thus: qHTS assay for small molecule agonists of glucocorticoid receptor signaling (AID 588532; active = well fitted curve in the direction sought with a large enough effect in the signal ratio, with a control signal flat; the % refers to the signal ratio;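 note: 100% = dexamethasone at 0.1 µM and 0% = DMSO only wells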). The following applies: HeLa MMTV-bla, beta-lactamase ratio, agonist, 18 h; stronger effect = higher value; percent of dexamethasone control, DMSO zero. An outline of the steps: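 Quantitative HTS using CellSensor MMTV-bla HeLa cells in charcoal/dextran-treated serum; compounds tested up to 92 uM. After 18 h at 37 C, CCF4 dye reported reporter induction.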

For assay [15] the target is unchanged. The assay can be described thus: qHTS assay for small molecule antagonists of glucocorticoid receptor signaling (AID 588533; active = well fitted inhibition curve with a large enough effect in the signal ratio, with a control signal flat, not every such curve was filed as active; the % refers to the signal ratio;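 note: cells stimulated with 2 nM dexamethasone as agonist; % is set by controls: 0 for no effect and ±100 for the full control effect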). The essentials: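 Antagonist-mode qHTS: compound titrations added to GRE-bla HeLa cells, then dexamethasone 2 nM final; 18 h, 37 C. CCF4 FRET fluorescence normalized to dexamethasone and DMSO; IC50 from Hill fit.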
Assay [16] in a line: qHTS to identify inhibitors of the type 1 interferon - major histocompatibility complex class I in skeletal muscle: primary screen against the NCATS Mechanism Interrogation Plate v5.0 (MIPE) Libary (AID 1347411).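 Note: plate controls were vehicle for no effect and reference inhibitor for full effect; nearly all actives have a fitted effect of over 65% in size.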 An outline of the steps:
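Cells were genome-edited human myoblasts carrying a HiBit tag on endogenous HLA-B. They were treated with IFN-beta (4.0 ng/ml) and titrated compounds (top 46 uM) for 24 hrs before lytic HiBiT detection.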

Assay [17] concerns the target Cytochrome P450 2C19 (Homo sapiens) (UniProt P33261). Nature of the assay: qHTS Assay for Inhibitors and Substrates of Cytochrome P450 2C19 (AID 899). Note: nearly all actives have a fitted effect of over 60% in size. Note: potency is the fitted concentration of half-maximal effect. The essentials: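 5nM enzyme + 10uM Luciferin-H EGE (=KM), 50mM KPO4; cpd pin-transferred, 10 min 37C; NADPH regen, 60 min 37C; stopped w/ luciferin detection reagent, 20 min; luminescence. Normalized to 57uM ketoconazole (AC100).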

Assay [18] deals with Muscarinic acetylcholine receptor M1 (Rattus norvegicus) (UniProt P08482). Nature of the assay: qHTS Assay for Antagonists of Acetylcholine Muscarinic M1 Receptor: Measurement of IP-One Response (AID 944). Note: nearly all actives have a fitted effect of over 75% in size. An outline of the steps: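 Steps: plate transfected CHO-M1 cells overnight; add test compound, 10 min; add carbachol (200 nM, EC80) in stimulation buffer with LiCl; incubate 30 min; add labelled IP1 tracer and anti-IP1 antibody in lysis buffer; read HTRF after 10 min.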

The target in assay [19] is Pyruvate kinase PKM (Homo sapiens) (UniProt P14618). The assay can be described thus: qHTS Assay for Activators of Human Muscle Pyruvate Kinase (AID 954; active = well fitted curve in the direction sought with a large enough effect, not every such curve was filed as active;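 note: 0% = uninhibited enzyme and -100% = no enzyme or full thiadiazolimine inhibition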). The essentials: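 Human PKM2 activity is measured as ATP generation, detected by luciferase-coupled luminescence. The enzyme (0.1 nM) acts on 0.5 mM PEP and 0.1 mM ADP for 1 h at ambient temperature; data are normalized to uninhibited and full-inhibition wells.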

Assay [20] is described as follows: Counterscreen qHTS for small molecule stabilizers of the endoplasmic reticulum resident proteome: GLuc-NoTag assay (AID 1508627).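 Note: SH-SY5Y cells given compound then 100 nM thapsigargin to empty ER calcium; 0% = thapsigargin alone and -100% = DMSO vehicle control.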 An outline of the steps:
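Luminescence of Gaussia luciferase secreted into the medium (coelenterazine, 0.07x final, unlysed cells) was the read-out. Human SH-SY5Y neuroblastoma cells constitutively secreting untagged GLuc received compound for 19 h, then 100 nM thapsigargin for 4 h.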

Glutathione peroxidase 1 (Homo sapiens), sequence (P07203 whole entry, looked up): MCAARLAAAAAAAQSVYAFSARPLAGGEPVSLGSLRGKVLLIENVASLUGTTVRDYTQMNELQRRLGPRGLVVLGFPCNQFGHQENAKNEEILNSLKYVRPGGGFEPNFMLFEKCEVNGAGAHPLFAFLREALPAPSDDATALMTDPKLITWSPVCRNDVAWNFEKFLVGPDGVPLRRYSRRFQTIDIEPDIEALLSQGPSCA
Glucocorticoid receptor (Homo sapiens), sequence (P04150 whole entry, looked up): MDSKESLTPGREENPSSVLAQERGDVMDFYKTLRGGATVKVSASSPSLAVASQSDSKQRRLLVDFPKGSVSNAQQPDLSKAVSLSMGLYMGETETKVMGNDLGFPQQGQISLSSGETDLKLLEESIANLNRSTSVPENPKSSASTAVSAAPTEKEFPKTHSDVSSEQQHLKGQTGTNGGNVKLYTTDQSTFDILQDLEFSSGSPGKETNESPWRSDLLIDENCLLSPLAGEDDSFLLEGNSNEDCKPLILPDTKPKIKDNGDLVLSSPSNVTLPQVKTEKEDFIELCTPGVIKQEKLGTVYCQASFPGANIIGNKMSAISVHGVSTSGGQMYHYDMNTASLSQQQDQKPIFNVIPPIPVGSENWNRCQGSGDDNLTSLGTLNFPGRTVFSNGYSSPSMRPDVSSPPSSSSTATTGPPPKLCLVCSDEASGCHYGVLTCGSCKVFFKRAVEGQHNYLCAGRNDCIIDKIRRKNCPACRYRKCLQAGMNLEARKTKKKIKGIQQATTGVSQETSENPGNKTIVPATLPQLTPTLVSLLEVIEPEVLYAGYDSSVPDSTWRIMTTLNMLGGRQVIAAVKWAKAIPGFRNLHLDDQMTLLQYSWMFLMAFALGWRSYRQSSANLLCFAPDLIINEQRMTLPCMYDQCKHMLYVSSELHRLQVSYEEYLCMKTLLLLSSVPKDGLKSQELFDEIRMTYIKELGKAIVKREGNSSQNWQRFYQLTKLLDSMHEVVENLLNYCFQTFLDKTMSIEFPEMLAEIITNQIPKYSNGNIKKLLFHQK
Cytochrome P450 2C19 (Homo sapiens), sequence (P33261 whole entry, looked up): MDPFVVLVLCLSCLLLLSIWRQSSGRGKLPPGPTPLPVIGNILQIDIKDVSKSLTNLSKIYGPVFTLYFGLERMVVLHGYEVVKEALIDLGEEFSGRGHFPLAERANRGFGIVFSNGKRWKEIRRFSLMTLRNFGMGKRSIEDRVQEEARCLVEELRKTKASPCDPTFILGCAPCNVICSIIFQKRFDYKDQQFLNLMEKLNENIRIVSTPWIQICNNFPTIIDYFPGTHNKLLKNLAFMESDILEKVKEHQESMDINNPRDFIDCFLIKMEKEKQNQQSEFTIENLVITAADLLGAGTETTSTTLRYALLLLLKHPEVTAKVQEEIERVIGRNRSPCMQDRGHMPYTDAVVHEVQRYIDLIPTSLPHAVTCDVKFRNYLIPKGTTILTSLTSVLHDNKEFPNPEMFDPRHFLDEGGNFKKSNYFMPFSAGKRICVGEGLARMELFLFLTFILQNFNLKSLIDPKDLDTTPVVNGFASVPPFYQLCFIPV
Estrogen receptor (Homo sapiens), sequence (P03372 whole entry, looked up): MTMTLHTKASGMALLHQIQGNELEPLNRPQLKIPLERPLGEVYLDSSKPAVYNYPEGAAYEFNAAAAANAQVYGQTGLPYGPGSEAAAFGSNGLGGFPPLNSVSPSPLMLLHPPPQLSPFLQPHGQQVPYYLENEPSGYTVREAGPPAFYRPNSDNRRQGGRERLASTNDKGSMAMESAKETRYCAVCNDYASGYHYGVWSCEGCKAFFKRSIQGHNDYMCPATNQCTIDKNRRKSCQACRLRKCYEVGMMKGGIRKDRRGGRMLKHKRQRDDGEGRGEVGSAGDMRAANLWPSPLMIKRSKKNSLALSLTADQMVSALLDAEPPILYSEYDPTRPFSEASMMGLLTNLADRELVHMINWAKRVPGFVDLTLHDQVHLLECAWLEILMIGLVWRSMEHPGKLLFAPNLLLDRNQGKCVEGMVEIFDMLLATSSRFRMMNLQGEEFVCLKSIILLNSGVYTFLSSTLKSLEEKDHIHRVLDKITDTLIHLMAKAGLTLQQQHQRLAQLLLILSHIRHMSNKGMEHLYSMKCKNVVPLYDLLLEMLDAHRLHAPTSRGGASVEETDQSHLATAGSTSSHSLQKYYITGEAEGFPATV
Muscarinic acetylcholine receptor M1 (Rattus norvegicus), sequence (P08482 whole entry, looked up): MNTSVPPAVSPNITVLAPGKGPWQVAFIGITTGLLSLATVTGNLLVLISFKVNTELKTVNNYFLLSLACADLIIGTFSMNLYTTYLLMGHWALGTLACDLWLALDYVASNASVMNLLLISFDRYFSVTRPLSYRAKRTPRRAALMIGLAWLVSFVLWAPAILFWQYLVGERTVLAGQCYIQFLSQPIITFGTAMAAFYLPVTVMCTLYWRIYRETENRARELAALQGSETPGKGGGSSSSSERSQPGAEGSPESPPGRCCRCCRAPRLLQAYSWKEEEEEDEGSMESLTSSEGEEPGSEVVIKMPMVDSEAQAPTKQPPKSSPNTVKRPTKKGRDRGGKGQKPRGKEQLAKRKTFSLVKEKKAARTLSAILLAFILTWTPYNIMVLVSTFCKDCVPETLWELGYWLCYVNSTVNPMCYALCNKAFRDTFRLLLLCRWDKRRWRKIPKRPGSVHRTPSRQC
Pyruvate kinase PKM (Homo sapiens), sequence (P14618 whole entry, looked up): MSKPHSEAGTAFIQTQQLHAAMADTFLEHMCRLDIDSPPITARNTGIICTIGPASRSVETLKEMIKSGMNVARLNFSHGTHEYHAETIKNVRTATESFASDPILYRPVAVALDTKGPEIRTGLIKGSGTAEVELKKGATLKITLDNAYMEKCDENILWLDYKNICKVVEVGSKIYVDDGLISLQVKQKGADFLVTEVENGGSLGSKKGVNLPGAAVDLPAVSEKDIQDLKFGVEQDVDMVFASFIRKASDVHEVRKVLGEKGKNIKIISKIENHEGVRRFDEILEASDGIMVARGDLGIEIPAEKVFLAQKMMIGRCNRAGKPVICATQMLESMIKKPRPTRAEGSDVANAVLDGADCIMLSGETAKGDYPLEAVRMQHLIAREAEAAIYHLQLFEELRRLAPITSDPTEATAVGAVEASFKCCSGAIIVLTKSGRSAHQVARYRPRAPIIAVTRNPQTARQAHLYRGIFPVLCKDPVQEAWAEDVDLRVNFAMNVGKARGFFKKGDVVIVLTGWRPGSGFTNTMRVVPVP
Phenylethanolamine N-methyltransferase (Homo sapiens), sequence (P11086 whole entry, looked up): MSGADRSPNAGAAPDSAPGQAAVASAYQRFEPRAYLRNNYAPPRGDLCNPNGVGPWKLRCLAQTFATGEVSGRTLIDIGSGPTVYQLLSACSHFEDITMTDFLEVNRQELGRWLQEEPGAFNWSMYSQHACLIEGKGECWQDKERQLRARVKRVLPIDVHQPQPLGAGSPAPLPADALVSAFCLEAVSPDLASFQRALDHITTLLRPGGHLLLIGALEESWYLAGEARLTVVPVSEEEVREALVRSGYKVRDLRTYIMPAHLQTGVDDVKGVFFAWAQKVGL
Androgen receptor (Homo sapiens), sequence (P10275 whole entry, looked up): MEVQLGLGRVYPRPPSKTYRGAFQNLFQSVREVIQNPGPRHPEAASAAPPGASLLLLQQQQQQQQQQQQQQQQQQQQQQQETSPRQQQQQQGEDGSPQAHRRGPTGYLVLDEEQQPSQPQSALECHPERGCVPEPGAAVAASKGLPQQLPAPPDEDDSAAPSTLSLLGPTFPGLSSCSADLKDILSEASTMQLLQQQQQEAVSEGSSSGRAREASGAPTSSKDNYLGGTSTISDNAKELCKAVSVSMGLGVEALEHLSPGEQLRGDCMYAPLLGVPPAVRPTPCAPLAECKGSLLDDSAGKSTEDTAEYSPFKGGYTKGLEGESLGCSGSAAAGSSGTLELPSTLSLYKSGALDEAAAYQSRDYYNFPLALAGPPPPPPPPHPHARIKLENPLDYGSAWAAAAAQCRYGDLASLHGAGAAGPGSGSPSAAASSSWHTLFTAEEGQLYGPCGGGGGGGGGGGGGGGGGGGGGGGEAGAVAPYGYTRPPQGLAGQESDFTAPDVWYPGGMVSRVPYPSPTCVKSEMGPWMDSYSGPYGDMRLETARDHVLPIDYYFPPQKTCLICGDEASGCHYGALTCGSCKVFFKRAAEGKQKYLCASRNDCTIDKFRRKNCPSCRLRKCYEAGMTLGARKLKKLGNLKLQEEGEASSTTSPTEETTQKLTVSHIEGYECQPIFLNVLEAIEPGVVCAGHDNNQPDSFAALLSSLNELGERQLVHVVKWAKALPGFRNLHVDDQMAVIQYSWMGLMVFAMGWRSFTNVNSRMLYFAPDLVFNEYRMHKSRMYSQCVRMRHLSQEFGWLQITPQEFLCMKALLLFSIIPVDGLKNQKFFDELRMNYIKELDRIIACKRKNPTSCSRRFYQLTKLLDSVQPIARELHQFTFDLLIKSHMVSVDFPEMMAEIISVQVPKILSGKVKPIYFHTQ
Nicotinamide N-methyltransferase (Homo sapiens), sequence (P40261 whole entry, looked up): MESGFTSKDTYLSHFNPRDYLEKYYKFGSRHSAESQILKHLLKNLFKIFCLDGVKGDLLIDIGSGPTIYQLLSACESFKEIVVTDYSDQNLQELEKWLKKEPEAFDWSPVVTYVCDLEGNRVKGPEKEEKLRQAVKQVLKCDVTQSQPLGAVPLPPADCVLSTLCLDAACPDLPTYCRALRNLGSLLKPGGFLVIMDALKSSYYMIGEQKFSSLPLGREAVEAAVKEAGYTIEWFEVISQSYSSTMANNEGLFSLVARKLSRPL
Catechol O-methyltransferase (Homo sapiens), sequence (P21964 whole entry, looked up): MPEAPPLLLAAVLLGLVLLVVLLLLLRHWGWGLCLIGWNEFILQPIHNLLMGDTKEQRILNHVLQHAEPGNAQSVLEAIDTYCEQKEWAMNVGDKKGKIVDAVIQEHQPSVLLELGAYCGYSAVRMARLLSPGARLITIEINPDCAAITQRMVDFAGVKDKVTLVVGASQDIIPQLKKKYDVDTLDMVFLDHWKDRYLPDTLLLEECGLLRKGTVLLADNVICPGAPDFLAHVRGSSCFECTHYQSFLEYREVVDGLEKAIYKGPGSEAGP

Regarding `CC1(C)CC[C@]2(C(=O)O)CC[C@]3(C)C(=CC[C@@H]4[C@@]5(C)C[C@@H](O)[C@H](O)C(C)(C)[C@@H]5CC[C@]43C)[C@@H]2C1`, in assay [1], the Potency result is “inactive”.

As to `CCC(C)CCCCC(=O)NC(CCNCS(=O)(=O)O)C(=O)NC(C(=O)NC(CCNCS(=O)(=O)O)C(=O)NC1CCNC(=O)C(C(C)O)NC(=O)C(CCNCS(=O)(=O)O)NC(=O)C(CCNCS(=O)(=O)O)NC(=O)C(CC(C)C)NC(=O)C(CC(C)C)NC(=O)C(CCNCS(=O)(=O)O)NC1=O)C(C)O` (stereo not given) ({Octanoyl(6-Me)}-[ξDab(CH2SO3H)]T[ξDab(CH2SO3H)][Dab][ξDab(CH2SO3H)]LL[ξDab(CH2SO3H)][ξDab(CH2SO3H)]T; lactam 4-C; configuration not given here), the Potency is 12.6 µM (active) in assay [2], 25.1 µM (active) in assay [3] and 3.55 µM (active) in [4].

Turning to `COc1cc(/C=C/C(=O)O)ccc1O`, the outcome in assay [5] and in [6] was “inactive” throughout.

Consider `CC(C)CN1CC(COc2ccc3ccccc3c2)Oc2ccnc(-c3ccc(OCC(=O)O)cc3)c2C1=O` (stereo not given), for which the Potency in assay [3] was 355 µM (active); in assay [4] it was 39.8 µM (active).

`O=c1oc2ccc3ccccc3c2cc1-c1nnc(Nc2cc(C(F)(F)F)ccc2Cl)s1`: in assay [2], the Potency result was “inactive”.

Regarding `Nc1ccc(-c2cnc(N)c(-c3ccc(Cl)cc3)c2)cn1`, the values for the activity in assay [7], in assay [9] and in assay [10] were -71.5%, -33.1% and -5.01%, respectively. In addition, the activity change, negative = inhibition in [8] was -1.94%.

For `Clc1ccc(-c2nc3sccn3c2/C=N/OCc2ccc(Cl)c(Cl)c2)cc1`, in assay [11], the Potency is 20 µM [inhibitor] (active). In addition, the outcome in assay [12] and in assay [15] was “inactive” in each case. Besides, the activation in [13] is -9.11% (inactive); in [14], 2.87% (inactive). In addition, the Potency entry in assay [16] and in assay [1] was “inactive” throughout.

For the molecule `COc1ccc2c(c1)c(CC(=O)N1CCOCC1)c(C)n2C(=O)c1ccc(Cl)cc1`, the Potency result in [17] and in assay [18] was “inactive” throughout. In [19], the outcome was “inactive”.

As for `COc1ccc2c3c1O[C@H]1C[C@H](O)C=C[C@@]31CCN(C)C2`, in [20], the Potency entry is “inactive”.

Consider `CC(C)(C)NC[C@H](O)c1ccc(O)c(CO)c1`, for which the outcome in assay [5] and in assay [6] was “inactive” each time.

As for `Cc1cc(C)c(S(=O)(=O)Nc2cccc(C(F)(F)F)c2)c(C)c1`, the Potency in assay [17] is 3.16 µM (active).

Consider `C[C@]12CC3CC(N)(C1)C[C@@](C)(C3)C2`, for which the Potency result in assay [18] and in assay [20] was “inactive” throughout. Moreover, the outcome in assay [19] is “inactive”.
